Screening results deposited in PubChem by Broad Institute.
A selection: hits, their analogues and other compounds. The true share with any hit is near 2.2%.
miR-122 sensor – miR-122 inhibition in Huh7 cells. Huh7 miR-122 Renilla luciferase sensor, 48 h; neutral wells = 0, positive control = 100. 340,000 compounds, 0.3% hits. activation (reporter increase), % at 12.5 µM;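 active = mean replicate activation score at least 90 and every replicate individually at or above 90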;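 note: higher luciferase means less miR-122 activity so hits act as miR-122 inhibitors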
DENV2 CPE – inhibitors of DENV2 cytopathic effect. 350,000 compounds, 1.7% hits. CPE inhibition, % at 9.99 µM. DENV2-infected cells, cytopathic effect rescue, plate reader; in the data active = CPE inhibition above about 20%, passing the limit was not always enough; tested in BHK-21 cells
Statin myotox sup – suppressors of simvastatin-induced myotoxicity in C2C12 myotubes | AID 602340 | rescue of ATP level, % at 7.49 µM | ATP luminescence, 48 h; scaled: DMSO 0, geranylgeraniol control 100 | 330,000 compounds, 0.78% hits;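 active = mean ATP rescue above about 67%, or every replicate alone reaching that limit, limit read from the data, passing the limit was not always enough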;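 note: myotubes were challenged with 10 µM simvastatin during compound exposure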
PGC1a acetyl inh – lowers PGC1a acetylation signal in U2OS cells; 350,000 compounds, 0.17% hits; AlphaScreen anti-acetyl-lysine; with virally co-expressed GCN5 acetyltransferase; inhibition, % at 15.6 µM;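 active = every replicate shows inhibition of at least 40%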
PvdQ acylase – blocks Pseudomonas aeruginosa PvdQ acylase activity. AID 488965. 340,000 compounds, 0.063% hits. purified PvdQ acylase, fluorescence plate reader. inhibition, % at 10 µM; in the data active = inhibition above about 30%, passing the limit was not always enough
Hits are given with their value; ! = repeats disagree; [ ] = another dose, or the depositor's remark.

Screening O=C1CCC(=O)N(O)CCCCCNC(=O)CCC(=O)N(O)CCCCNC(=O)CCC(=O)N(O)CCCCCN1 returned miR-122 sensor inactive, DENV2 CPE 86.7, Statin myotox sup inactive, PGC1a acetyl inh inactive and PvdQ acylase inactive.
O=C(Nc1ccc(Oc2ccc(Cl)cc2)c(Cl)c1)c1cc(I)cc(I)c1O was read as miR-122 sensor inactive, DENV2 CPE 43, Statin myotox sup inactive, PGC1a acetyl inh inactive and PvdQ acylase inactive.
CC(C)(CNC(=S)NCCc1ccccc1)CNC(=S)NCCc1ccccc1 was read as miR-122 sensor 280, DENV2 CPE inactive, PGC1a acetyl inh inactive and PvdQ acylase inactive.
O=C(O)CC1S/C(=N/N=C/c2ccc(Br)cc2)N(c2ccccc2)C1=O (centres undefined) was read as miR-122 sensor inactive, DENV2 CPE inactive, Statin myotox sup inactive, PGC1a acetyl inh 75.2 and PvdQ acylase inactive.
Screening CC(=O)N1c2c(cc(Br)cc2S(=O)(=O)NCC2COc3ccccc3O2)CC1C (centres undefined) returned miR-122 sensor 119.7, Statin myotox sup inactive, PGC1a acetyl inh inactive and PvdQ acylase inactive.
Screening C[C@H](O)C#Cc1cnc2c(c1)C(=O)N([C@@H](C)CO)C[C@@H](C)[C@H](CN(C)CC1CCCCC1)O2 returned DENV2 CPE inactive and PGC1a acetyl inh inactive.
Screening Cc1ccc(/C=C2/CNC/C(=C/c3ccc(C)cc3)C2=O)cc1 returned miR-122 sensor inactive, DENV2 CPE inactive, Statin myotox sup inactive, PGC1a acetyl inh 74.2 and PvdQ acylase inactive.
Screening CC(C)NC(=O)N[C@H]1CC[C@H](CCn2cc(-c3ccc(F)cc3)nn2)O[C@H]1CO returned DENV2 CPE inactive, Statin myotox sup inactive and PGC1a acetyl inh inactive.
For O=C(Nc1ccccc1)/C(=C\c1ccccc1)NC(=O)c1ccco1 the results were miR-122 sensor inactive, DENV2 CPE inactive and PGC1a acetyl inh inactive.
COc1ccc(S(=O)(=O)Nc2ccc3c(c2)C(=O)N([C@H](C)CO)C[C@H](C)[C@H](CN(C)C(=O)Nc2ccc(C(F)(F)F)cc2)OCCCC[C@H](C)O3)cc1 was read as miR-122 sensor inactive, DENV2 CPE 76 and PGC1a acetyl inh inactive.
`C[C@H]1CN([C@@H](C)CO)C(=O)Cc2cc(NC(=O)CCCCCC(=O)Nc3ccccc3N)ccc2O[C@@H]1CN(C)C(=O)Nc1ccc(F)cc1` gave DENV2 CPE inactive and PGC1a acetyl inh inactive.
For Cc1c(C(=O)NCc2cccnc2)oc2ccc(S(=O)(=O)N3CCC4(CC3)OCCO4)cc12 the results were miR-122 sensor inactive, Statin myotox sup inactive and PvdQ acylase inactive.
Screening COCC(=O)Nc1ccc2c(c1)C(=O)N(C)[C@@H]1CC[C@@H](CC(=O)Nc3cn(C)nc3C)O[C@@H]1CO2 returned miR-122 sensor inactive, DENV2 CPE inactive, Statin myotox sup inactive and PGC1a acetyl inh inactive.
Screening COc1ccc(S(=O)(=O)Nc2ccc3c(c2)C(=O)N([C@@H](C)CO)C[C@H](C)[C@H](CN(C)C(=O)Nc2ccccc2)OCCCC[C@@H](C)O3)cc1 returned miR-122 sensor 120[16.7 µM], DENV2 CPE inactive and PGC1a acetyl inh inactive.
`COc1cccc(NC(=O)CCN2C(=O)C3CC=CCC3C2=O)c1` (centres undefined) gave miR-122 sensor inactive, DENV2 CPE 29, Statin myotox sup inactive, PGC1a acetyl inh inactive and PvdQ acylase inactive.
C[C@@H]1CCCCO[C@H](CN(C)Cc2ccccc2)[C@H](C)CN([C@H](C)CO)C(=O)c2cc(NC(=O)CCC(F)(F)F)ccc2O1 was read as miR-122 sensor inactive, DENV2 CPE 37, Statin myotox sup inactive and PGC1a acetyl inh inactive.
For Cc1ccc(S(=O)(=O)N2CCN(C(=O)C(O)c3ccccc3)CC2)cc1 (centres undefined) the results were DENV2 CPE 37.
Screening Cc1ccc(S(=O)(=O)N2CC[C@H]3[C@H](CO)Nc4ccc(C#Cc5ccc(F)cc5)cc4[C@H]32)cc1 returned miR-122 sensor inactive, DENV2 CPE inactive, Statin myotox sup inactive and PGC1a acetyl inh inactive.
For Cc1noc(C)c1NC(=O)Nc1ccc2c(c1)C(=O)N([C@@H](C)CO)C[C@H](C)[C@H](CN(C)C(=O)Nc1ccc(C(F)(F)F)cc1)O2 the results were miR-122 sensor inactive, DENV2 CPE inactive, Statin myotox sup inactive and PGC1a acetyl inh inactive.
For COc1cc(NC(=O)CN(C)S(=O)(=O)c2ccc3c(c2)CC(C)N3C(C)=O)cc(OC)c1OC (centres undefined) the results were miR-122 sensor inactive, DENV2 CPE inactive, Statin myotox sup 109, PGC1a acetyl inh inactive and PvdQ acylase inactive.
For CCCNC(=O)C[C@H]1C[C@H]2c3cc(NC(=O)Cc4ccncc4)ccc3O[C@H]2[C@H](CO)O1 the results were miR-122 sensor inactive, DENV2 CPE inactive, Statin myotox sup inactive and PGC1a acetyl inh inactive.
